# An excerpt weighted towards active compounds, which were near 3.3% of everything screened.
# TbPYK inhibitor = blocks Trypanosoma brucei pyruvate kinase. AID 624173. TbPYK enzyme, Kinase-Glo Plus ATP luminescence, 45 min. Potency, µM (highest dose often 76.8 µM), inactives show at the top dose activity, negative = inhibition, usual class: inhibitors. Q57TT1. 0.12% of 410,000 active; also: % is scaled to controls: 0 for no effect and ±100 for the full control effect; nearly all actives have a fitted effect of over 50% in size
#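 TbPYK + substrate in 50 mM TEA pH 7.2, 100 mM KCl, 10 mM MgCl2, 0.05% BSA, 0.01% Tween-20; cpd pinned; ADP 130 uM final; 45 min RT; Kinase-Glo Plus 10 min; luminescence endpoint.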
# SARS PLP yeast = SARS-CoV PLP inhibition in yeast | S. cerevisiae expressing SARS-CoV PLpro, growth rescue | Potency, µM (doses to about 32.9 µM), inactives show at the highest dose activity, positive = growth rescue, usual class: activators | AID 485353 | 0.19% of 330,000 active; calls by dose curve; also: 0% is about no effect; nearly all actives have a fitted effect of over 55% in size
# AmpC detergent = AmpC beta-lactamase inhibition with detergent present | P00811 | AmpC hydrolysis of nitrocefin, absorbance 480 nm, 0.01% Triton | Potency, µM (highest dose often 114 µM), without a hit: top-dose activity change, negative = inhibition, usual class: inhibitors | 0.041% of 370,000 active;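 also: 0% = no-compound wells and -100% = no-enzyme wells; nearly all actives have a fitted effect of over 25% in size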
# Target sequence (P00811 whole entry, looked up): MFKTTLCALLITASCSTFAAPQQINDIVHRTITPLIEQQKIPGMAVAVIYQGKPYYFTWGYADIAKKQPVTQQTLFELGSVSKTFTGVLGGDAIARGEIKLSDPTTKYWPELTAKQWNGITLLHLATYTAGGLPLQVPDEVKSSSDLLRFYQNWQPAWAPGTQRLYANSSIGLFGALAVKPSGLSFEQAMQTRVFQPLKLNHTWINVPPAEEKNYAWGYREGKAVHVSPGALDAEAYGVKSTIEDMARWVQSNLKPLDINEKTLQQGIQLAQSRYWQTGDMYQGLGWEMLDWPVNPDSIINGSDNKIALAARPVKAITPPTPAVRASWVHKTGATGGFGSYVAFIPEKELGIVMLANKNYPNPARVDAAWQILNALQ
#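 20 mM phosphate pH 7.0 + 0.01% (detergent screen) or 0.0001% Triton X-100; 5.3 nM AmpC reagent; cpd preinc 15 min RT; nitrocefin (800 uM stock) to start; A480 q20 s × 4 min; Activity was normalised to no-enzyme and no-compound control wells.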
# RE007 growth inh = less growth of the S. pombe RE007 Vpr strain; S. pombe RE007 Vpr strain, BacTiter-Glo ATP luminescence, 24 h; Potency, µM (doses to about 92.2 µM), inactives show at the highest dose activity change, negative = less growth, most hits filed as inhibitors; 0.21% of 360,000 active; AID 651644; active = well fitted falling curve with a large enough effect; inconclusive = small, poorly fitted or top-dose-only effect; inactive = no such curve, though single readings can be large or run the other way; also: % is scaled to controls: 0 for no effect and ±100 for the full control effect; nearly all actives have a fitted effect of over 50% in size
#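 Fission yeast strain RE007, carrying one chromosomally integrated HIV-1 vpr copy, was seeded at OD 0.01 in PMG+AL medium with 23 nL pinned compound. After 24 h at 30 °C and 99% humidity, viability was read by BacTiter-Glo luminescence.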
# Sm TGR inh = S. mansoni TGR enzyme inhibition. Potency, µM (highest dose often 114 µM), for the others: at the top dose activity change, negative = inhibition, most hits filed as inhibitors. Q962Y6. purified TGR, DTNB reduction, TNB absorbance 405 nm. 3% of 360,000 active. AID 485364; also: % is scaled to controls: 0 for no effect and ±100 for the full control effect; nearly all actives have a fitted effect of over 60% in size
#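 Kinetic colorimetric format: TGR-catalysed, NADPH-driven DTNB reduction monitored via TNB absorbance. Enzyme dispensed at 20 nM; compound exposure 15 min at room temperature before reaction start.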
# AmpC inh no detg = blocks E. coli AmpC beta-lactamase in detergent-free assay | Potency, µM (doses to about 57.1 µM), without a hit: top-dose activity change, negative = inhibition, actives largely listed as inhibitors | P00811 | 0.52% of 330,000 active | AmpC nitrocefin hydrolysis, absorbance 480 nm, 0.0001% Triton | AID 485341;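 also: plate controls were no compound for no effect and no enzyme for full effect; nearly all actives have a fitted effect of over 20% in size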
#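 20 mM phosphate pH 7.0 + 0.01% (detergent screen) or 0.0001% Triton X-100; 5.3 nM AmpC reagent; cpd preinc 15 min RT; nitrocefin (800 uM stock) to start; A480 q20 s × 4 min; Activity was normalised to no-enzyme and no-compound control wells.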
# * marks the source's active call; other numbers are inactive results; ? = inconclusive; . = not tested or not shown; [ ] = dose if it differs, or a comment. Unless noted, calls follow the shape of the dose curve; as a rule, active = well fitted curve in the direction sought with a large enough effect; inconclusive = small, poorly fitted or top-dose-only effect, or another doubt; inactive = no such curve, though single readings can be large; an effect the other way counts as inactive or inconclusive. Potency is read from the fitted curve at half-maximal effect.
SMILES,TbPYK inhibitor,SARS PLP yeast,AmpC detergent,RE007 growth inh,Sm TGR inh,AmpC inh no detg
O=c1c2c3nc4ccccc4nc3n(Cc3ccccc3)c2ncn1Cc1ccco1,-18%,-6%,-3%,30%,8.9µM*,-1%
Cc1ccc2cc(CN(C(=O)c3cccc(Cl)c3)c3ccccc3)c(=O)[nH]c2c1,1%,.,16%,.,-1%,.
COc1cc(C(CCN2CCCCC2)c2c(OC)cc(OC)c3c(-c4ccccc4)cc(=O)oc23)cc(OC)c1OC (stereo not given),-5%,1%,1%,-3%,45µM*,198%
Cc1nc(NC(=O)COC(=O)[C@@H](NC(=O)c2ccco2)C(C)C)c(Cl)cc1Cl,-3%,1%,.,-17%,.,-18%
CCc1ccc(NC(=O)CC2C(=O)N(c3ccc(C)cc3)C(=O)N2C2CCCC2)cc1 (stereo not given),3%,.,-11%,.,2%,.
C=CCn1c(O)c(N=NC(=O)CNC(=O)/C=C/c2ccco2)c2ccccc21,-16%,-1%,-12%,7%,18µM*,-9%
CCOC(=O)c1cccc(NC(=O)CC2C(=O)N(c3ccc(C)cc3)C(=O)N2Cc2cccc(OC)c2)c1 (stereo not given),8%,.,0%,.,-10%,.
C=C(Cl)CSC(=S)N(CC)CC,2%,13%,-5%,9%,?,-5%
COC(=O)c1c(NC(=O)Cc2coc3cc(C)ccc23)sc2c1CCC2,-8%,.,-1%,.,-2%,.
COc1ccccc1OCC(=O)NCC1(N(C)C)CCCCC1,2%,.,17%,.,10%,.
S=c1[nH]nc(-c2ccc(Cl)cc2Cl)n1-c1ccc2c(c1)OCCO2,6.3µM*,0%,1%,2%,2%,-43%
CCCOc1ccc(N2C(=O)CC(N(Cc3ccco3)C(=O)CC)C2=O)cc1 (stereo not given),-9%,1%,2%,-11%,14µM*,17%
Cn1nc([N+](=O)[O-])c(C(C#N)c2ccccn2)c(Cl)c1=O (stereo not given),1%,0%,?,4%,4.5µM*,-30%
O=C(COc1ccccc1F)Nc1ccc(Cl)c(-c2nc3ccccc3[nH]2)c1,5%,.,?,.,-4%,.
O=C(Nc1ccc(Cl)cc1C(=O)c1ccccc1)c1ccccc1Br,2%,.,17%,.,20%,.
O=C(O)C1Nc2c(Cl)cc(Cl)cc2C2C=CCC12 (stereo not given),-28%,7%,?,-30%,?,13µM*
CC(=O)O[C@]1(C(=O)CO)[C@@H](C)C[C@H]2[C@@H]3CCC4=CC(=O)C=C[C@]4(C)[C@@]3(F)[C@@H](O)C[C@]21C,4%,.,.,.,.,.
C=CCSc1nc2c(c(-c3ccsc3)c1C#N)CN(C)CC2,-13%,0%,2%,-9%,10µM*,2%
CS(=O)(=O)c1ccc2nc(NC(=O)Nc3ccc(Cl)c(Cl)c3)sc2c1,2%,15%,1%,0%,4%,-13%
COc1ccc(C(=O)c2nc3ccccc3n2C(C)C)cc1,4%,0%,1%,0%,32µM*,50%
CCOC(=O)Nc1ccc2c(c1)N(C(=O)CCN(CC)CC)c1ccccc1CC2,-4%,5%,?,-5%,-9%,30%
COc1ccc(C(=O)Nc2ccccc2C(=O)N/N=C/c2ccncc2)cc1OC,-29%,-7%,-3%,8.9µM*,-1%,13%
O=C(Oc1c(-c2ccccc2)oc2ccccc2c1=O)c1ccccc1,2%,0%,?,-16%,21%,-19%
COCCCNC(=O)c1sc2nc3n(c(=O)c2c1C)CCC3,-6%,.,25%,.,11µM*,.
Cc1ccc2nc(/C(C#N)=C/c3ccc(-c4cccc([N+](=O)[O-])c4)o3)[nH]c2c1,4%,2%,-11%,14%,-13%,11µM*
CCN1CCN(Cc2nc3cc(NC(=O)c4ccccc4[N+](=O)[O-])ccc3n2CC)CC1,1%,.,5%,.,1%,.

# Screens deposited in PubChem by National Center for Advancing Translational Sciences (NCATS).
